The values below come from PubChem BioAssay (NCI).

Holding throughout (assay): NCI-60 one-dose screen, 48 h (100 = growth as untreated, 0 = no growth, -100 = all killed)
Assay [1] relates to HCT-15 colon. As to conditions: 10 µM unless noted.
In assay [2] the test system is HT29 colon. As to conditions: 10 µM unless noted.
In assay [3] the test system is SNB-75 CNS. As to conditions: 10 µM unless noted.
Assay [4] has as its system SNB-19 CNS. Particulars: 10 µM unless noted.
The test system of assay [5] is U251 CNS. Particulars: 10 µM unless noted.
Assay [6] concerns PC-3 prostate. Particulars: 10 µM unless noted.
Assay [7] deals with SK-MEL-5 melanoma. As to conditions: 10 µM unless noted.
In assay [8] the test system is UACC-62 melanoma. As to conditions: 10 µM unless noted.
Assay [9] deals with LOX IMVI melanoma. Particulars: 10 µM unless noted.
In assay [10] the test system is SK-MEL-28 melanoma. As to conditions: 10 µM unless noted.
For assay [11], the system named is SK-MEL-2 melanoma. As to conditions: 10 µM.
In assay [12] the test system is EKVX NSCLC. As to conditions: 10 µM unless noted.
Assay [13] has as its system SN12C renal. As to conditions: 10 µM unless noted.
Assay [14] deals with UO-31 renal. Particulars: 10 µM unless noted.
The subject of assay [15] is TK-10 renal. As to conditions: 10 µM unless noted.
For assay [16], the system named is ACHN renal. As to conditions: 10 µM unless noted.
Assay [17] relates to A498 renal. As to conditions: 10 µM unless noted.
The test system of assay [18] is CCRF-CEM leukemia. As to conditions: 10 µM unless noted.
The test system of assay [19] is MOLT-4 leukemia. Particulars: 10 µM unless noted.
In assay [20] the test system is CAKI-1 renal. As to conditions: 10 µM unless noted.

Molecules are shown by their SMILES. About 83,000 compounds went through this panel and 20% of them were active in at least one assay; those are over-represented in the sample as a whole.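 The test compound was applied at a single concentration to cells in 96-well plates for 48 hours, and percent growth was recorded.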 Unmarked numbers belong to inactive results. The source made the active and inactive calls. How the source made its calls: active means growth percent below 10; inactive means the rest.

In the case of `CC(=O)C(C(C)=O)C(c1ccccc1)C(C(C)=O)C(C)=O`, the growth in assay [1] is 100%; in assay [2] it was 98.5%; in [3] it was 95.1%; in assay [4], 102%; in assay [5], 93.5%; in assay [6] it was 89.8%. For the same compound, the growth in assay [7] was 97.2%; in [8] it was 98.2%; in [9], 94.4%; in assay [10] it was 103%; in [11], 100%; in assay [12] it was 96.9%. Moreover, the growth in assay [13] was 98.9%; in assay [14], 90.9%; in [15], 98.1%; in assay [16], 106%; in [17] it was 105%; in [18] it was 93.5%. Also, in [19], the growth was 104%.
Consider `CCN1CCN(c2nc(C)cc(N(CCNc3ccnc4cc(Cl)ccc34)Cc3ccc4c(c3)OCO4)n2)CC1`, for which the growth was -6.94% (active) in assay [1]; -13.4% (active) in assay [2]; 9.98% (active) in assay [3]; 29.9% in assay [4]; -44.6% (active) in assay [5]; 50.7% in assay [6]. For the same compound, the growth in assay [7] was -96.6% (active); in assay [8], 44.9%; in [9], -74.5% (active); in assay [10] it was -72% (active); in [11], -55.8% (active); in assay [12], 68.2%. The growth is 59.3% in assay [13]; -41.7% (active) in assay [14]; -47.1% (active) in assay [15]; 53.2% in assay [17]; -1.37% (active) in assay [18]; -3.96% (active) in assay [19].
In the case of `CN1CCN(c2nc(NCCNc3ccnc4cc(Cl)ccc34)c3ccccc3n2)CC1`, the growth is 16.1% in [1]; 0.651% (active) in assay [2]; 74.7% in assay [3]; 34.8% in assay [4]; 9.01% (active) in assay [5]; 30.4% in assay [6]. The growth in [7] was -97.5% (active); in assay [8], -55.1% (active); in [9], -56% (active); in assay [10] it was -58.5% (active); in assay [11] it was -45.5% (active); in assay [12], 52.3%. For the same compound, the growth in [13] was 10.9%; in assay [14], -9.51% (active); in [15], 16.5%; in [16], 5.61% (active); in assay [18], 3.19% (active); in assay [19], 6.2% (active).
Consider `CC1(C)NC(=O)c2[nH]c3c(Cl)c(Cl)ccc3c2C1C#N` (stereo not drawn), for which the growth in assay [1] was 87.9%; in assay [2] it was 78.2%; in assay [3], 75.7%; in assay [4], 87.5%; in [5], 81.7%; in assay [6], 79.6%. Further, the growth is 8.85% (active) in assay [7]; 73.1% in [8]; 85.5% in assay [9]; 103% in assay [10]; 80.6% in [11]; 67.2% in assay [12]. Also, the growth was 89.5% in assay [13]; 63.2% in assay [15]; 78.6% in assay [16]; 49.8% in assay [20]; 70.3% in assay [18]; 62% in [19].
As for `CC(CCCC(=O)O)c1ccoc1` (stereo not drawn), the growth is 102% in [1]; 95.5% in [2]; 92.6% in [3]; 111% in assay [4]; 109% in assay [5]; 98.4% in assay [6]. In addition, the growth is 106% in assay [7]; 107% in assay [8]; 97.8% in assay [9]; 109% in assay [10]; 105% in [11]; 96% in assay [12]. Besides, the growth was 105% in assay [13]; 86.2% in assay [14]; 98.3% in [15]; 111% in [16]; 109% in [18].
As for `N#Cc1c(NC(=O)c2cccs2)[n+]([O-])c2ccc(F)cc2[n+]1[O-]`, the growth in assay [1] is 74.6%; in assay [2], 97.6%; in [3] it was 81.1%; in [4] it was 98%; in assay [5] it was 93.2%; in [6], 77.3%. Further, the growth was 2.84% (active) in assay [7]; 83.2% in assay [8]; 89.9% in assay [9]; 112% in [10]; 92.9% in [11]; 86.4% in assay [12]. Further, the growth in [13] was 98.3%; in [15], 117%; in assay [16], 89%; in assay [20], 90.7%; in assay [18] it was 77.7%; in assay [19], 90.2%.
